Compound activity deposited in PubChem by National Center for Advancing Translational Sciences (NCATS).
The sample as a whole holds a higher share of hits than the screen did.
LmPK inh: qHTS Assay for Inhibitors of Leishmania Mexicana Pyruvate Kinase (LmPK). Q27686. purified LmPK, Kinase-Glo ATP luminescence, 1 h. Potency, µM (top dose mostly 57.5 µM), for inactives: at the top dose activity change, negative = inhibition, actives largely listed as inhibitors. hit rate 0.37% among 290,000. AID 1721, 2009; note: potency is the fitted concentration of half-maximal effect; % is set by controls: 0 for no effect and ±100 for the full control effect
Target sequence (Q27686 whole entry, looked up): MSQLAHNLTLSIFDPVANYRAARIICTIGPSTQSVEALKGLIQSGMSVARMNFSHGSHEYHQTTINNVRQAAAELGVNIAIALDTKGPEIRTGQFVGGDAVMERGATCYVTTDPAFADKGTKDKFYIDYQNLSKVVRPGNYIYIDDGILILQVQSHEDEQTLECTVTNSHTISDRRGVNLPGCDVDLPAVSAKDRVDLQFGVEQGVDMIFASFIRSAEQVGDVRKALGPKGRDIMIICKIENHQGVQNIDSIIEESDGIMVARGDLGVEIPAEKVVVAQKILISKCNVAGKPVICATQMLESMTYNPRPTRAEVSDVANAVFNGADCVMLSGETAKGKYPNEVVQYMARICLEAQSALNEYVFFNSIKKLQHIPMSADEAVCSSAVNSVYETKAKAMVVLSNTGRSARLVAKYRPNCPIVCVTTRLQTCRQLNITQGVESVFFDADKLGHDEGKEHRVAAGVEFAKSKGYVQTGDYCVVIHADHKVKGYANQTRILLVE
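Purified LmPK (0.1 nM) with 0.5 mM PEP and 0.1 mM ADP in imidazole buffer pH 7.2 with MgCl2/KCl, 1 h at room temperature. ATP formed was read by luciferase luminescence and normalized to no-enzyme and uninhibited controls.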
TbPYK inhibitor: qHTS of Trypanosoma Brucei Inhibitors. Potency, µM (doses to about 76.8 µM), for inactives: at the top dose activity, negative = inhibition, usual class: inhibitors. hit rate 0.12% among 410,000. AID 624173, 2012. TbPYK enzyme, Kinase-Glo Plus ATP luminescence, 45 min. pyruvate kinase (Trypanosoma brucei), Q57TT1; note: potency is the fitted concentration of half-maximal effect; % is set by controls: 0 for no effect and ±100 for the full control effect; nearly all actives have a fitted effect of over 50% in size
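TbPYK + substrate in 50 mM TEA pH 7.2, 100 mM KCl, 10 mM MgCl2, 0.05% BSA, 0.01% Tween-20; cpd pinned; ADP 130 uM final; 45 min RT; Kinase-Glo Plus 10 min; luminescence endpoint.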
RE007 growth inh: qHTS Assay for Inhibitors of the HIV-1 protein Vpr | hit rate 0.21% among 360,000 | Potency, µM (titrated, usually from 92.2 µM), without a hit: at the top dose activity change, negative = less growth, hits mostly inhibitors | S. pombe RE007 Vpr strain, BacTiter-Glo ATP luminescence, 24 h | AID 651644, 2012; active = well fitted falling curve with a large enough effect; inconclusive = small, poorly fitted or top-dose-only effect; inactive = no such curve, though single readings can be large or run the other way; note: potency is the fitted concentration of half-maximal effect; % is set by controls: 0 for no effect and ±100 for the full control effect; nearly all actives have a fitted effect of over 50% in size
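Fission yeast RE007 carrying one integrated HIV-1 vpr copy, seeded at OD 0.01 in PMG+AL medium with 23 nL pinned compound. Grown 24 h at 30 degrees; viability read by BacTiter-Glo luminescence after 5 min.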
Giardia FBPA inh: qHTS Assay for Inhibitors of Fructose-1,6-bisphosphate Aldolase from Giardia Lamblia. A8B2U2. purified Giardia FBPA. Potency, µM (highest dose often 59.6 µM), inactives show at the highest dose activity, negative = inhibition, actives largely listed as inhibitors. hit rate 0.71% among 290,000; note: potency is the fitted concentration of half-maximal effect; % is set by controls: 0 for no effect and ±100 for the full control effect; nearly all actives have a fitted effect of over 55% in size
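Giardia FBPA (40 nM reagent) was preincubated 10 min at RT with compound (up to 57.5 uM final), then substrate plus GAPDH/TPI/NAD/arsenate coupling system with diaphorase/resazurin was added; resorufin fluorescence (525/598 nm) was read after 20 min.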
Shiga toxin inh: A qHTS for Small Molecule Inhibitors of Shiga Toxin. AID 2315, 2010. Vero cells, Shiga toxin protein synthesis inhibition reporter. hit rate 9.2% among 290,000. inhibition, % at 38.7 µM; in the data active = inhibition mostly above about 28%, no sharp cut-off; inactive = mostly below about 43%; note: 0% is about no effect
Cycloheximide cs: Cycloheximide Counterscreen for Small Molecule Inhibitors of Shiga Toxin; cell reporter, cycloheximide protein synthesis inhibition counterscreen; max response, %; hit rate 12% among 300,000; AID 2314, 2010; in the data active = max response mostly above about 13%, no sharp cut-off; inactive = mostly below about 14%; note: read at 38.3 µM for the half of the compounds with a filed dose; 0% is about no effect
* hit, by the source's call; [ ] = remark or other dose. Unless noted, calls come from the whole dose curve; as a rule, active = well fitted curve in the direction sought with a large enough effect; inconclusive = small, poorly fitted or top-dose-only effect, or another doubt; inactive = no such curve, though single readings can be large; an effect the other way counts as inactive or inconclusive.

`CC1(C)CC(=O)c2sc(NC(=O)CN3C(=O)CCC3=O)nc2C1` gave LmPK inh 1.8%, TbPYK inhibitor -1.4%, RE007 growth inh -0.5%, Giardia FBPA inh 17.4%, Shiga toxin inh 74.5* and Cycloheximide cs 50.5*.
Screening Cc1ccc(NC(=O)/C(=C\C=C\c2ccccc2)NC(=O)c2ccccc2)cc1 returned LmPK inh -0.8%, TbPYK inhibitor -5.1%, RE007 growth inh 34.7%, Giardia FBPA inh 6.2%, Shiga toxin inh 14.9 and Cycloheximide cs 11.4.
`COc1ccc(Cl)cc1NC(=O)Cn1c(=O)n(-c2ccc(C)cc2)c(=O)c2ccc(C(=O)NCc3ccccc3Cl)cc21` gave TbPYK inhibitor 1.7%.
`O=C(NCCc1ccc(Cl)cc1)c1ccc(CSCc2cccc(Cl)c2)o1` gave TbPYK inhibitor 3.6%.
COc1ccc(NC(=O)C2(c3cccs3)CCOCC2)cc1Cl was read as TbPYK inhibitor 6.3%.
For Cn1c(SCc2ccccc2F)nnc1-c1ccccn1 the results were LmPK inh -2.5%, TbPYK inhibitor 8.3%, RE007 growth inh 16.7%, Giardia FBPA inh -0.5%, Shiga toxin inh 108.8* and Cycloheximide cs 43.9*.
Screening CCc1nn(-c2ccccc2)c2c1-c1cc(OC)c(OC)cc1C1(N2)C(=O)Nc2ccccc21 (configuration not stated) returned LmPK inh 0.0%, TbPYK inhibitor 7.1%, RE007 growth inh -2.2%, Giardia FBPA inh -8.7%, Shiga toxin inh -8.6 and Cycloheximide cs -1.9.
Cc1[nH]c(C)c(C(=O)/C=C/c2ccc([N+](=O)[O-])cc2)c1C was read as LmPK inh -3.5%, TbPYK inhibitor 2.0%, RE007 growth inh -15.8%, Giardia FBPA inh -5.4%, Shiga toxin inh 128.8* and Cycloheximide cs 59.7*.
`O=c1ccc2ccc(O)c(O)c2o1` gave Giardia FBPA inh 9.98µM*.
Screening COc1ccc(C(C(=O)NCc2ccccc2)N(C(=O)Cn2nnc3ccccc32)c2cccc(OC)c2)cc1 (configuration not stated) returned TbPYK inhibitor 4.1%.
Screening COc1ccccc1/C=C/C(=O)Nc1cccnc1 returned LmPK inh 1.5%, TbPYK inhibitor 0.4%, RE007 growth inh 4.6%, Giardia FBPA inh 12.2%, Shiga toxin inh 156.4* and Cycloheximide cs 37.3*.
Screening Cc1ccccc1C(=O)Nc1nnc(SCC(=O)NC2CC2)s1 returned LmPK inh -6.2%, TbPYK inhibitor -7.1%, RE007 growth inh 3.4%, Shiga toxin inh 63.6* and Cycloheximide cs 29.8*.
For Cc1cc(C)cc(S(=O)(=O)c2cn(C)c3cc(N4CCN(C)CC4)c(F)cc3c2=O)c1 the results were LmPK inh -2.4%, TbPYK inhibitor 6.3%, RE007 growth inh -7.0%, Shiga toxin inh 5.1 and Cycloheximide cs 1.0.
Screening O=C1CC(c2ccc(F)cc2)CC(O)=C1C1NCCc2ccccc21 (configuration not stated) returned LmPK inh 3.0%, TbPYK inhibitor 5.5%, RE007 growth inh 0.8%, Giardia FBPA inh 5.8%, Shiga toxin inh 25.0 and Cycloheximide cs 18.7*.
`COC(=O)c1ccc2c(=O)[nH]c(CSc3nc(C)cs3)nc2c1` gave LmPK inh -21.3%, TbPYK inhibitor -16.7%, RE007 growth inh -15.0%, Giardia FBPA inh -4.6%, Shiga toxin inh 67.3* and Cycloheximide cs 27.6*.
`CC1CN(C(=O)c2ccc(-c3cccc(C(F)(F)F)c3)o2)CC(C)O1` (configuration not stated) gave TbPYK inhibitor -12.5% and RE007 growth inh -7.8%.
Screening O=C(NCC(c1ccccc1Cl)N1CCCC1)C1CCN(C(=O)Nc2ccccc2)CC1 (configuration not stated) returned TbPYK inhibitor 1.8% and RE007 growth inh -4.5%.
Screening CCc1ccc(NC(=O)CC2C(=O)N(c3cccc(C)c3)C(=O)N2Cc2cccc(OC)c2)cc1 (configuration not stated) returned TbPYK inhibitor -1.2%.
Screening C/C(=N/NC(=O)CNC(=O)COc1ccccc1)c1ccc(Cl)cc1 returned LmPK inh 3.4%, TbPYK inhibitor 3.6%, RE007 growth inh -2.1%, Giardia FBPA inh -0.4%, Shiga toxin inh -2.9 and Cycloheximide cs 11.6.
Screening CCCCN(C(=O)NC(=O)Nc1nc2ccc(OC)cc2s1)S(C)(=O)=O returned LmPK inh -19.0%, TbPYK inhibitor -20.9%, RE007 growth inh -11.3%, Giardia FBPA inh -1.5%, Shiga toxin inh 48.1* and Cycloheximide cs 53.0*.
`Clc1ccc2[nH]c3c(NCCCN4CCOCC4)ncnc3c2c1` gave LmPK inh 0.7%, TbPYK inhibitor -5.8%, RE007 growth inh -5.8%, Giardia FBPA inh 4.5%, Shiga toxin inh 21.2 and Cycloheximide cs 23.1.
For CCc1ccc2oc(-c3cccc(NC(=O)c4cccnc4)c3)nc2c1 the results were LmPK inh -2.2%, TbPYK inhibitor 2.5%, RE007 growth inh -12.4%, Giardia FBPA inh 10.2%, Shiga toxin inh 66.1* and Cycloheximide cs 34.5*.
Screening C#CCNC(=O)C[C@@H]1C[C@@]2(C(=O)OCC)CCCC=C2N(CCC2=CCCCC2)C1=O returned RE007 growth inh 9.9%.
Screening COc1ccc(CC(=O)N/N=C(\C)CC(=O)Nc2ccc(N(C)C)cc2)cc1 returned LmPK inh -0.7%, TbPYK inhibitor -5.8%, RE007 growth inh -16.0%, Giardia FBPA inh 12.3%, Shiga toxin inh 15.5 and Cycloheximide cs -2.5.
Cc1ccc(NC(=O)c2onc(C)c2Cl)cc1 was read as LmPK inh 1.3%, TbPYK inhibitor -6.7%, RE007 growth inh -21.5%, Giardia FBPA inh -0.2%, Shiga toxin inh 62.3* and Cycloheximide cs 30.2*.
`COC(=O)NC(c1ccccc1)c1c[nH]c2ccc(OC)cc12` (configuration not stated) gave Giardia FBPA inh -3.9%.
O=C(/C=C/c1ccc(Cl)cc1)NC1CCS(=O)(=O)C1 (configuration not stated) was read as LmPK inh -6.9%, TbPYK inhibitor 5.4%, RE007 growth inh -4.3%, Giardia FBPA inh -0.7%, Shiga toxin inh 12.0 and Cycloheximide cs -1.6.
Screening CN(C)S(=O)(=O)c1ccc(C(=O)NCCS(=O)(=O)N2CCN(c3ccc(F)cc3)CC2)cc1 returned LmPK inh -0.2%, TbPYK inhibitor -1.8%, RE007 growth inh -6.7%, Giardia FBPA inh -6.0%, Shiga toxin inh -9.2 and Cycloheximide cs -3.2.
Cc1ccc(NCCC(=O)c2ccccc2)cc1Cl was read as LmPK inh 1.9%, TbPYK inhibitor -2.0%, RE007 growth inh -17.9%, Giardia FBPA inh -7.2%, Shiga toxin inh 42.6* and Cycloheximide cs 15.1*.
For CN(C)c1cccc(C(=O)Nc2ccc(N3CCOCC3)cc2)c1 the results were LmPK inh -29.9%, TbPYK inhibitor 1.2%, RE007 growth inh -5.6%, Giardia FBPA inh -2.6%, Shiga toxin inh 76.7 and Cycloheximide cs 23.2*.
`Clc1ccc(Cn2nnc(-c3ccccc3)n2)cc1` gave LmPK inh 0.9%, TbPYK inhibitor 0.8%, RE007 growth inh -16.0%, Giardia FBPA inh 1.7%, Shiga toxin inh 57.4* and Cycloheximide cs 28.4*.
